Assay results: PubChem BioAssay (NCI)
The panel holds about 79,000 compounds, 15% with a hit somewhere; the sample as a whole holds those more often. Activity calls are given as the source filed them. Cut-off read from the data, not from the text of the source: active = growth inhibition above about 70%; inactive = the rest.

Key:
[1] = NCI Yeast Anticancer Drug Screen. Data for the rad50 strain (AID 155);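 note: 0% = growth of vehicle-only cultures of the same strain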; settings: S. cerevisiae rad50 strain growth inhibition; at 50.0 µM; hits give high values
Outline: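 Yeast carrying a defined DNA repair defect were exposed to test compounds, and growth was compared with vehicle-treated controls to give percent inhibition.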

[2] = NCI Yeast Anticancer Drug Screen. Data for the mec2-1 strain (AID 157); settings: S. cerevisiae mec2-1 strain, at 50.0 µM, hits give high values
Outline: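 Compounds were applied to mec2-1 yeast cells. Their growth was then compared with that of vehicle-treated cultures to give growth inhibition.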

[3] = NCI Yeast Anticancer Drug Screen. Data for the sgs1 mgt1 strain (AID 161);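 note: 0% = growth of cultures given vehicle only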; settings: S. cerevisiae sgs1 mgt1 strain, at 50.0 µM, hits give high values
Outline: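 This yeast growth screen uses a strain with defined DNA-repair lesions; compound-treated growth is compared with vehicle-treated growth.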

[4] = NCI Yeast Anticancer Drug Screen. Data for the cln2 rad14 strain (AID 165);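 note: 0% = growth equal to vehicle treated cultures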; settings: S. cerevisiae cln2 rad14 strain, at 50.0 µM, hits give high values
Outline: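 Strain: cln2 rad14 yeast, altered in cell cycle control and DNA damage repair. Read-out: growth inhibition vs vehicle.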

[5] = NCI Yeast Anticancer Drug Screen. Data for the bub3 strain (AID 167); settings: S. cerevisiae bub3 mutant strain, at 50.0 µM, hits give high values
Outline: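 Compounds were applied to a genetically altered yeast strain carrying a cell-cycle control defect. Growth inhibition was scored against vehicle-treated controls.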

[6] = NCI Yeast Anticancer Drug Screen. Data for the mlh1 rad18 strain (AID 175); settings: S. cerevisiae mlh1 rad18 strain growth inhibition; at 50.0 µM; hits give high values
Outline: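 A repair-deficient yeast strain is exposed to test compound, and growth is scored relative to vehicle-treated controls.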

Measured: growth inhibition

C[n+]1ccccc1C#N
inactive: [1] -17.2% | [2] -32.1% | [3] 0.55% | [4] 11.9% | [5] -43.4% | [6] -4.2%

COC(=O)C(C(=O)C(=O)Nc1ccc([N+](=O)[O-])cc1)c1nc2ccc([N+](=O)[O-])cc2[nH]c1=O (stereo not given)
inactive: [1] 8.95% | [2] -3.1% | [3] -32.5% | [4] -41.2% | [5] -0.85% | [6] 8.75%

COC(=O)c1nnn(-c2ccc(Cl)cc2C)c1N
inactive: [1] -17.8% | [2] -1.95% | [3] 16.7% | [4] 29.7% | [5] -15.6% | [6] 21.2%

CCCCCCCCCCCCOC(=O)CSC#N
inactive: [1] -5.65% | [2] -38% | [3] -31.9% | [4] -67.5% | [5] -39.6% | [6] -14.1%

Cc1nccc2c3ccccc3n(S(=O)(=O)O)c12
inactive: [1] -4.7% | [2] 26.1% | [3] 11.4% | [4] 55% | [5] -5.95% | [6] 9%

Cc1ccc(S(=O)(=O)OC[C@H]2CC=CC[C@@H]2COS(=O)(=O)c2ccc(C)cc2)cc1
inactive: [1] -18.6% | [2] 31.6% | [3] 0.6% | [4] -29.6% | [5] 3.2% | [6] -6.1%

CC(C)C(N)(C(=O)O)c1ccccc1 (stereo not given)
inactive: [1] -19.7% | [2] -20.2% | [3] -51.5% | [4] -73.4% | [5] -14.9% | [6] -24.9%

Cc1ccc(-n2ncc3c(N)ncnc32)cc1
inactive: [1] 10.2% | [2] 12.4% | [3] 2.6% | [4] -19% | [5] -7.8% | [6] -14.2%

COCCN(C)C(c1ccccc1)C(O)c1ccccc1 (stereo not given)
inactive: [1] 4.8% | [2] -12.9% | [3] 4.3% | [4] -37% | [5] 4.95% | [6] 4.1%

c1csc(-c2cc(-c3cccs3)c(-c3ccsc3)s2)c1
inactive: [1] -46.8% | [2] -43.4% | [3] -32.2% | [4] -26.2% | [5] -19.5% | [6] -46%

COC(=O)Cc1ccccc1C(c1ccccc1)c1ccccc1
inactive: [1] -1.85% | [2] -0.4% | [3] 9.7% | [4] 6.7% | [5] 13.8% | [6] -0.65%

CC1CC(C)(C)OC(c2ccc(Cl)cc2)O1 (stereo not given)
inactive: [1] 9.35% | [2] -5.85% | [3] -9.6% | [4] -52.5% | [5] -12.4% | [6] -9.1%

COc1cc(C=Nc2ccc(C(C)C)cc2)cc(OC)c1OC
inactive: [1] 9.25% | [2] 13.3% | [3] 19.1% | [4] 8.35% | [5] -4.65% | [6] 12.7%

Cc1cccc(C)c1NC(=O)C(=O)CC(=O)c1sc(Nc2c(C)cccc2C)nc1C
inactive: [1] 12.1% | [2] -10.9% | [3] 26.2% | [4] -22.9% | [5] 16.6% | [6] 16.9%

COc1ccc(-c2nc(-c3cc4ccccc4oc3=O)cs2)cc1
inactive: [1] 13.1% | [2] 13.6% | [3] -12.1% | [4] 7.7% | [5] -18.4% | [6] -35.1%

C=CCSc1nc2ccc(NCn3c(=S)sc4ccccc43)cc2s1
active: [1] 71.7% | [3] 85.7%
inactive: [2] 65.2% | [4] 47.1% | [5] 41.9% | [6] 56.7%

CCN(CC)CCN1CC(=O)N2Cc3ccccc3CN2C(=O)C1
inactive: [1] -0.7% | [2] -4.45% | [3] 0.6% | [4] 10.4% | [5] 4.45% | [6] 5.9%

N#C[C@H](c1nc2ccccc2[nH]1)c1nc2ccccc2nc1Cl
inactive: [1] 5.5% | [2] 2.5% | [3] 21.9% | [4] 12.8% | [5] 15.3% | [6] 12.7%

CC[n+]1ccc2cc(OC)c(OC)cc2c1Cc1ccc(OC)c(OC)c1
inactive: [1] -18% | [2] -5.55% | [3] -5.85% | [4] -34% | [5] -1.2% | [6] -16.1%

CCOC1(C)Oc2cc3c(cc2C(c2cc(OC)c(OC)c(OC)c2)C1C)OCO3 (stereo not given)
inactive: [1] 12.4% | [2] 1.55% | [3] -6.75% | [4] -29.4% | [5] 1.4% | [6] 32.5%
